# Many of the other results were omitted from the sample, so hits are more common in it than they were.
# ST2 inh – blocks human ST2 binding to IL-33; AlphaLISA ST2-Fc/biotin-IL-33 interaction, 1 h; inhibition, % for hits at 17 µM; hit rate 2.3% among 78,000; AID 1259354; in the data active = inhibition above about 30%
# Active calls of the source: *; i = inactive.
SMILES,ST2 inh
CSc1nc(N)nc(SCCS(=O)(=O)c2ccc(C)cc2)c1C#N,i
Cc1[nH]nc(SCC(=O)NCCCN2CCOCC2)c1[N+](=O)[O-],i
O=C1CC(=O)Nc2cc(S(=O)(=O)N3CCN(Cc4ccc5c(c4)OCO5)CC3)ccc2N1,i
COC1=C(OC)C(=O)c2ccccc2C1=O,i
COc1ccc(-c2noc([C@@H]3C[C@H](NS(=O)(=O)c4ccc(C)cc4)CN3C)n2)cc1,i
O=C(c1ccc(F)c(F)c1)N1CCN=C1SCc1ccccc1Cl,i
CN(C)CCCn1c(-c2ccc([N+](=O)[O-])cc2)csc1=Nc1ccccc1,51%*
CCc1c(C#N)c(N)nc(SCc2ccccc2C)c1C#N,i
O=C(NCC1CCCN(C(=O)CC2=CCCCC2)C1)c1ccc(-c2ccccc2)cc1 (centres undefined),i
CC1=C(C(=O)OC2CCCCC2)C(c2cccc(C)c2)n2ncnc2N1 (centres undefined),i
COc1ccc(N=Cc2cc(Br)cc(Br)c2O)c(OC)c1,i
O=C(Nc1ccc(Br)cc1)c1cc(-c2ccc(Cl)cc2)on1,i
O=C1c2ccccc2-c2ncnc3c(S(=O)(=O)O)cc(O)c1c23,i
Cc1cccc2oc(-c3cc(N=Cc4ccc([N+](=O)[O-])cc4)ccc3O)nc12,30%*
CCCCOc1ccc(CNC(=O)CN2C(=O)c3cccnc3Sc3ccccc32)cc1,i
O=C(Nc1ccccc1O)c1ccc([N+](=O)[O-])cc1,i
COc1ccc(N2CCN(S(=O)(=O)c3ccc(OC)cc3)CC2)cc1,i
Oc1oc(-c2ccc(Cl)cc2)nc1C=Nc1ccc(Br)cc1,i
COc1cc2oc(=O)ccc2cc1C(O)C(O)C(C)(C)O (centres undefined),i
COc1ccc(NS(C)(=O)=O)cc1,i
COc1ccc(C(Nc2ccccn2)c2ccc3ccc(C)nc3c2O)cc1C (centres undefined),31%*
COc1ccc(CC2SC(=Nc3ccccc3)NC2=O)cc1 (centres undefined),31%*
Cc1cc(C)n(-c2nc3c(c(=O)[nH]c(=O)n3C)n2Cc2ccc(Cl)cc2)n1,i
O=S(=O)(c1ccc(Cc2ccc(S(=O)(=O)N3CCOCC3)cc2)cc1)N1CCOCC1,i
CCC(=O)N1CCc2cc(Br)cc(S(=O)(=O)NC3CCCC3)c21,i
SMILES,ST2 inh
O=C1CCCN1CC1CCCN(Cc2cc3ccccc3o2)C1 (centres undefined),i
O=S(=O)(Nc1ccc(S(=O)(=O)Nc2ccc(Cl)cc2)cc1)c1ccccc1,i
Cc1ccc(CN2CCSc3ccc(C(=O)NC(C)C)cc32)cc1,i
Oc1ccc(-c2csc(Nc3ncccn3)n2)cc1O,44%*
COc1ccc(-n2ncc3c(N4CCN(C)CC4)ncnc32)cc1,i
Cc1nn(C)c(Cl)c1-c1c(-c2ccccc2)ncn1C1CC=CC1,i
COc1ccc(CN2C[C@H](O)C[C@H]2c2nc(-c3ccccc3)no2)c(OC)c1OC,i
CCCN(Cc1ccc(OC)cc1)C(=O)c1cc(C(F)(F)F)nn1C,i
COc1ccc(Cl)cc1NC(=O)CCC1CCCN(C(=O)Cc2c(C)noc2C)C1 (centres undefined),i
COc1ccc(C2=NN(CN3C(=O)C(=O)c4ccccc43)C(c3cccc([N+](=O)[O-])c3)C2)cc1 (centres undefined),39%*
C=CCSc1nnc2c(n1)OC(c1ccc(OC)c(O)c1)Nc1ccccc1-2 (centres undefined),i
CC(C)NC(=O)NC[C@H]1O[C@@H](CO)[C@@H](O)[C@H]1N1CCN(c2cccc(C(F)(F)F)c2)CC1,44%*
CCSC1=N/C(=C2\C=Cc3ccccc3N2CC)C(=O)S1,73%*
CCOC(=O)c1c(NC(C)=O)sc2c1CCN(Cc1ccccc1)C2,i
O=C1S/C(=C\c2ccccc2F)C(=O)N1CNc1cccc(F)c1,i
CCc1ccc(N2C(=O)c3ccccc3NC2c2ccc3c(c2)OCO3)cc1 (centres undefined),i
CCc1nc(-c2nccn2CC2CC(=O)N(CC)C2)c(C)[nH]1 (centres undefined),i
CN(CCNC(=O)C1CCCN1c1nnc(N2CCCC2=O)s1)C1CCCCC1 (centres undefined),i
COc1cc(C=C2C(=O)OC(C)(C)OC2=O)cc(Br)c1O,i
COc1ccccc1N=Cc1c(O)ccc2oc3c(c12)CCCC3,31%*
